Each structure is given as a SMILES string. For part of these data: Results with a measured potency or affinity are listed apart. Active and inactive are the calls of the source.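 How the source made its calls, unless noted: active means calcium signal ratio cut to more than 3 SD under the fully stimulated control mean yet still positive, in both repeats and the primary screen; inactive means the rest.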

The term inhibition denotes the relative decrease from the control value, in per cent.

Experiment [1] has as its system TRPC4 beta (transient receptor potential cation channel C4), mouse. Nature of the experiment: activators of mouse TRPC4 channel, confirmation, cell-based, Fluo4 calcium, HEK293 TRPC4beta/mu-opioid, duplicates, 10 µM (AID 2426;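 active means fluorescence ratio normalized to control raised more than 50% in primary screen plus both repeat runs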). Conditions: Fluo4 calcium fluorescence, at 10 µM; hits give high values.
The subject of experiment [2] is transient receptor potential cation channel C4 beta (TRPC4), mouse. Description: activators of mouse TRPC4 channel, confirmation, cell-based, second round, Fluo4, HEK293 TRPC4beta/mu-opioid, 1 µM (AID 2461;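 active means primary screen active and over 50% activation in each of two duplicate runs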). Conditions: Fluo4 calcium fluorescence, at 1 µM; hits give high values.
Experiment [3] deals with TRPC4 (transient receptor potential cation channel C4 beta), mouse. Nature of the experiment: positive allosteric modulators of mouse TRPC4, confirmation, cell-based, second round, Fluo-4, HEK293 TRPC4beta/mu-opioid, 1 µM (AID 2554;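 active means primary screen hit whose fluorescence ratio, in both repeats, exceeds the weak agonist control mean by 3 SD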). The note with it: DAMGO EC20, Fluo-4 calcium flux, at 1 µM; hits give high values. For orientation: Calcium assays in cells follow changes in intracellular calcium, usually with a dye or a luminescent sensor.

The test system of experiment [4] is TRPC4 beta (transient receptor potential cation channel C4), mouse. Description: positive allosteric modulators of mouse TRPC4, confirmation, cell-based, Fluo-4, HEK293 TRPC4beta/mu-opioid (AID 2555;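 active means primary screen hit whose calcium fluorescence ratio, in both repeats, exceeds the weak agonist control mean by 3 SD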). Conditions: DAMGO EC20, Fluo-4 calcium flux, at 10 µM; hits give high values.
Experiment [5] concerns the target Short transient receptor potential channel 4 (Mus musculus) (UniProt Q9QUQ5). Description: inhibitors of mouse TRPC4 channel, confirmation, cell-based, Fluo4, HEK293 TRPC4beta/mu-opioid (AID 2636;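 active means calcium signal cut by more than 3 SD below the full-agonist control yet still positive, in both repeats and the earlier primary screen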). The note with it: DAMGO, Fluo4 calcium flux, at 10 µM; hits give high values.
Experiment [6] shares this target. Description: inhibitors of mouse TRPC4 channel, confirmation, cell-based, second round, Fluo4, HEK293 TRPC4beta/mu-opioid, 1 µM (AID 2637). Conditions: Fluo4 calcium flux, DAMGO, at 1 µM; hits give high values.
Experiment [7] has the same target. Description: mouse TRPC4 channel activators, dose response, cell-based, HEK293 TRPC4/mu-opioid, Fluo-4 calcium (AID 434937;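 active means primary screen activator hit with a dose response curve and TRPC4 channel activation at any tested dose; inactive means no activation, no dose response, or not a primary hit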).
For experiment [8] the target is unchanged. Description: TRPC4 positive allosteric modulators, dose response, cell-based, HEK293 TRPC4/mu-opioid, Fluo-4 calcium, EC20 DAMGO (AID 434941;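 active means earlier screen potentiator hit that boosts the TRPC4 ion channel at some dose, with a dose response; inactive means no potentiation, no dose response, or not a prior hit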;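 further: calcium entry triggered by an EC20 dose of DAMGO at the co-expressed mu-opioid receptor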).
The target is the same in experiment [9]. Nature of the experiment: mouse TRPC4 channel inhibitors, dose response, cell-based, HEK293 TRPC4/mu-opioid, Fluo-4 calcium (AID 434942;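 active means primary screen inhibitor hit that blocks the TRPC4 channel at some tested dose, yielding a dose curve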).
The target of experiment [10] is Short transient receptor potential channel 6 (Mus musculus) (UniProt Q61143). Nature of the experiment: inhibition of mouse TRPC6 channel, confirmation, selectivity assay for TRPC4 inhibitor project, cell-based, HEK293, membrane potential dye, duplicate (AID 434948;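 active means active in primary screen and both duplicates, each dropping signal beyond three positive-control SD with fluorescence still positive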). Conditions: HEK293 TRPC6, membrane potential dye fluorescence, at 10 µM, stimulated with maximal-effect acetylcholine; hits give high values.
Chain of Short transient receptor potential channel 6 (Mus musculus) (Q61143 whole entry, looked up): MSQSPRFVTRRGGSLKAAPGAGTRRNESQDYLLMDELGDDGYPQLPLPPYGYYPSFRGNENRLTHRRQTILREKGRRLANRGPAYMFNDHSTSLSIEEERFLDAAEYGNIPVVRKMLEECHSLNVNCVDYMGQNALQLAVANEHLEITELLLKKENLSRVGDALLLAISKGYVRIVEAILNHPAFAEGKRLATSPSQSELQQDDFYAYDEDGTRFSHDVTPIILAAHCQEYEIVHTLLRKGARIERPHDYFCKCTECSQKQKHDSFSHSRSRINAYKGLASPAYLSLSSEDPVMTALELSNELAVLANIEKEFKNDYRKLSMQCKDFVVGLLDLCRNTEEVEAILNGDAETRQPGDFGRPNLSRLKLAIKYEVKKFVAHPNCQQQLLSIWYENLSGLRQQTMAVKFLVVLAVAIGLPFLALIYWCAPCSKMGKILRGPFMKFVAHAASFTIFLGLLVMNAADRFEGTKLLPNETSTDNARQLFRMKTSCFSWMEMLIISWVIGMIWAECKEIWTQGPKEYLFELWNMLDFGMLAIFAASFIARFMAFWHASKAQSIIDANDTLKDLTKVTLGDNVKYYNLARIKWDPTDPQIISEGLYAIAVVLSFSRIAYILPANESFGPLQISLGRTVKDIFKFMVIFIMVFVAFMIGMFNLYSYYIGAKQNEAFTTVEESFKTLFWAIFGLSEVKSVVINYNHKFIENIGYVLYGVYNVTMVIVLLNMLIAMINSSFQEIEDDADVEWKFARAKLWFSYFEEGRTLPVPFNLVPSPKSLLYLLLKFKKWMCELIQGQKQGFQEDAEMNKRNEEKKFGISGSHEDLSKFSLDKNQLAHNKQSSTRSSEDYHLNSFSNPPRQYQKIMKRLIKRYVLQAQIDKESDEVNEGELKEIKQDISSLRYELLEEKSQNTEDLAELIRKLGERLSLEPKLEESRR

Experiment [11] has the same target. Description: activation of mouse TRPC6 channel, confirmation, selectivity assay for TRPC4 activator project, cell-based, HEK293, membrane potential dye, duplicate (AID 434950;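 active means membrane potential signal rise above negative control mean plus 3 SD in both duplicates, also active in the earlier TRPC4 screen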). Conditions: HEK293 TRPC6, membrane potential fluorescence, at 10 µM; hits give high values.
Experiment [12] has the same target. Description: TRPC6 potentiation by TRPC4 potentiator hits, confirmation, selectivity assay for TRPC4 potentiator project, HEK293 cells, membrane potential dye, duplicate (AID 434952;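 active means compound raising the membrane signal above positive-control mean plus 3 SD in both repeats, and a primary screen hit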). The note with it: HEK293 TRPC6, membrane potential dye fluorescence, at 10 µM, maximal acetylcholine added after compound; hits give high values.
The target of experiment [13] is Short transient receptor potential channel 4 (Mus musculus) (UniProt Q9QUQ5). Nature of the experiment: calcium flux activators in TRPC4/5HT1a cells, counter-screen for TRPC4 activator project, cell-based, second counter screen, HEK293 TRPC4/5HT1a, Fluo-4 (AID 434977;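 active means calcium signal rise above buffer-control mean plus 5 SD in both duplicates, and also a hit in the primary screen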). The note with it: Fluo-4 calcium flux, at 10 µM; hits give high values.
Chain of Short transient receptor potential channel 4 (Mus musculus) (Q9QUQ5 whole entry, looked up): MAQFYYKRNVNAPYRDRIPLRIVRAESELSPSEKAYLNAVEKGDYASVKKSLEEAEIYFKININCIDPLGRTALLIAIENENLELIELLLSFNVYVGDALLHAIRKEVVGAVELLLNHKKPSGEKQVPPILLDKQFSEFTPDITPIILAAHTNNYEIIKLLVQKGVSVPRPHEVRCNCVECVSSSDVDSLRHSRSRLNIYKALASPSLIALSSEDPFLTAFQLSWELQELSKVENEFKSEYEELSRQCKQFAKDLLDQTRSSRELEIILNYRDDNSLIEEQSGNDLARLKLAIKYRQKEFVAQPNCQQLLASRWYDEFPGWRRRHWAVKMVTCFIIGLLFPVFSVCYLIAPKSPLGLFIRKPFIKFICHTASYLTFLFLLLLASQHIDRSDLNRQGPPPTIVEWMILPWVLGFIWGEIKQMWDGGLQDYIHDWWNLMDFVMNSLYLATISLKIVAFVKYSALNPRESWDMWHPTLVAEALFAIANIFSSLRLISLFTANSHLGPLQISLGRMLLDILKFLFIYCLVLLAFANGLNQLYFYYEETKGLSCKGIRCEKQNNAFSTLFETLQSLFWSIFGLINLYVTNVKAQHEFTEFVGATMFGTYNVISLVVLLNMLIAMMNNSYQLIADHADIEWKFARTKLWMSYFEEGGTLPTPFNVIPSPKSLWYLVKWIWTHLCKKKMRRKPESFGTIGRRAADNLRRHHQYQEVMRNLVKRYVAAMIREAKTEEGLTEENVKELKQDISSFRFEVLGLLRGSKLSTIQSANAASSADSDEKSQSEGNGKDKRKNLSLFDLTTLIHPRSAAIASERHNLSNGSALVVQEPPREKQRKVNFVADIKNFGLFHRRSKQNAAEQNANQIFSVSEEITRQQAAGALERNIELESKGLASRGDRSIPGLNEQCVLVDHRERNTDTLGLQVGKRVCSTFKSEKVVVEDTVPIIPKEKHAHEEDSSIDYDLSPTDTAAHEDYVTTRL
Experiment [14] in a line: calcium flux inhibitors in TRPC4/5HT1a cells, confirmation, counter-screen for TRPC4 inhibitor project, cell-based, second counter screen, HEK293 TRPC4/5HT1a, Fluo-4 (AID 434978;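 active means primary screen active whose calcium signal fell more than 3 SD beyond the full-serotonin control mean in both duplicate plates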;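 further: serotonin given first at submaximal then at maximal dose after compound preincubation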). The note with it: Fluo-4 calcium flux, at 10 µM, serotonin added to trigger calcium flux; hits give high values.
Experiment [15] deals with TRPC4 (mouse), co-expressed with 5HT1a in HEK293. Description: calcium flux potentiators in TRPC4/5HT1a cells, confirmation, counter-screen for TRPC4 potentiator project, cell-based, second counter screen, HEK293 TRPC4/5HT1a, Fluo-4 (AID 434979;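 active means signal rise over 3 SD above mean of control wells given weak agonist, in both repeats and first screen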). Conditions: Fluo-4 calcium flux, at 10 µM, serotonin added at its EC20 dose; hits give high values.
A short description of experiment [16]: calcium flux activation in mu-opioid HEK293 cells, confirmation, counter-screen for TRPC4 activator project, cell-based, HEK293 mu-opioid receptor line (AID 449723;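 active means hit in primary screen, with calcium signal over 5 SD above buffer well mean in both duplicates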;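 further: counter screen cells carry the mu-opioid receptor alone and lack TRPC4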). The note with it: Fluo-4 calcium fluorescence, at 10 µM; hits give high values.
Experiment [17] is described as follows: calcium flux enhancement in mu-opioid HEK293 cells, confirmation, counter-screen for TRPC4 allosteric potentiator project, cell-based, HEK293 mu-opioid receptor line (AID 449724;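 active means calcium signal rise more than 3 SD above the low-dose agonist control mean, in both duplicate plates and the primary screen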;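 further: HEK293 cells carrying mu-opioid receptor only with no TRPC4 channel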). Conditions: Fluo-4 calcium flux, at 10 µM, compound added before EC20 DAMGO stimulus; hits give high values.

For `O=C(CN1CCCC1)N1c2ccccc2Sc2ccc(C(F)(F)F)cc21`, the result in [1], in experiment [2], in experiment [3], in experiment [4], in experiment [5] and in [6] was inactive. The result in [7], in experiment [8], in experiment [9], in experiment [10], in experiment [11] and in [12] was inactive. The outcome in experiment [13], in [14], in [15], in [16] and in experiment [17] was inactive.

With `CC(C)C(=O)N1CCN(c2nc(-c3ccccc3)c3c(c2C#N)CCCC3)CC1`, the result in experiment [1], in experiment [2], in [3], in experiment [5], in [6] and in experiment [7] was inactive. Also, the outcome in experiment [8], in experiment [9], in experiment [10], in experiment [11], in [12] and in experiment [13] was inactive. Moreover, the result in [14], in [16] and in [17] was inactive. Besides, the potentiation in [4] was 26% (active); in experiment [15], 29.4% (active).

Take `CC1(C)CC(=O)C(C=NCCN2CCN(C3CC(=O)N(c4cccc(Br)c4)C3=O)CC2)=C(O)C1` (stereo not given): the outcome in [1], in experiment [2], in [4], in [5], in experiment [6] and in experiment [7] was inactive. Besides, the outcome in experiment [8], in [9], in experiment [10], in [11], in experiment [12] and in experiment [13] was inactive. The result in [14], in [16] and in experiment [17] was inactive. Moreover, the potentiation in [3] was 12% (active); in experiment [15], 16.8% (active).

`CCN(CC)CCOCCOc1ccc(Cl)c2ccccc12`: the result in experiment [1], in experiment [2], in experiment [3], in experiment [4], in experiment [5] and in experiment [6] was inactive. The outcome in experiment [7], in experiment [8], in experiment [9], in experiment [10], in experiment [11] and in experiment [12] was inactive. Further, the outcome in experiment [13], in [14], in experiment [16] and in [17] was inactive. Besides, the potentiation in experiment [15] was 11% (active).

Turning to `CCN1CCN(C(=O)c2cc(-c3ccc(Cl)s3)nc3ccccc23)CC1`, the result in experiment [1], in experiment [2], in experiment [3], in experiment [5], in experiment [6] and in experiment [7] was inactive. For the same compound, the outcome in [8], in experiment [9], in [10], in [11], in [12] and in experiment [13] was inactive. For the same compound, the result in experiment [14], in experiment [16] and in experiment [17] was inactive. Further, the potentiation was 148% (active) in experiment [4] and 37% (active) in experiment [15].

For `Fc1ccc(Nc2ncnc3sc4c(c23)CCC4)cc1`, the result in [1], in experiment [2], in [4], in experiment [5], in [6] and in [7] was inactive. Moreover, the outcome in [8], in experiment [9], in experiment [10], in [11], in experiment [12] and in experiment [13] was inactive. Besides, the outcome in experiment [14], in [16] and in experiment [17] was inactive. The potentiation in experiment [3] was 22% (active); in experiment [15], 50% (active).

`CCN1CCN(c2c(Cl)cccc2NC(=O)c2cc3ccccc3o2)CC1`: the outcome in experiment [1], in experiment [2], in [3], in experiment [4], in experiment [5] and in experiment [6] was inactive. In addition, the result in experiment [7], in experiment [8], in [9], in experiment [10], in experiment [11] and in experiment [12] was inactive. Further, the result in experiment [13], in [14], in [16] and in [17] was inactive. Besides, in [15], the potentiation is 7.29% (active).

With `Cc1cc(OCCN2CCCCC2)nc2ccccc12`, the outcome in [1], in [2], in [3], in experiment [4], in [5] and in experiment [6] was inactive. Further, the outcome in [7], in experiment [8], in [9], in [10], in experiment [11] and in experiment [12] was inactive. In addition, the outcome in [13], in experiment [14], in experiment [16] and in [17] was inactive. Moreover, in experiment [15], the potentiation was 13.7% (active).

For the compound `O=C(Nc1ncc(Br)s1)C(Cc1ccccc1)n1cccc1` (stereo not given), the result in experiment [1], in experiment [2], in experiment [3], in experiment [5], in experiment [6] and in experiment [7] was inactive. For the same compound, the outcome in [8], in experiment [9], in experiment [10], in [11], in [12] and in experiment [13] was inactive. Also, the outcome in experiment [14], in [16] and in [17] was inactive. The potentiation was 26% (active) in experiment [4] and 7.42% (active) in experiment [15].

Consider `COc1cc(=O)n2c(-c3ccccc3)csc2n1`, for which the outcome in [1], in [2], in [3], in experiment [4], in [6] and in experiment [7] was inactive. Further, the outcome in experiment [8], in experiment [9], in experiment [10], in experiment [11], in experiment [12] and in experiment [13] was inactive. Besides, the result in experiment [14], in [15], in [16] and in experiment [17] was inactive. In addition, the inhibition in [5] was 39% (active).

As to `Cc1ccc(S(=O)(=O)NC(=O)N2CCN(Cc3c(F)cccc3Cl)CC2)cc1`, the result in [1], in experiment [2], in [3], in [4], in experiment [5] and in experiment [6] was inactive. Further, the result in experiment [7], in experiment [8], in experiment [9], in experiment [10], in [11] and in experiment [12] was inactive. Further, the outcome in [13], in experiment [14], in [16] and in experiment [17] was inactive. The potentiation in experiment [15] was 15.3% (active).

On to `CCN(CC)CCNc1ccc(Cl)cc1[N+](=O)[O-]`, for which the outcome in experiment [1], in experiment [2], in experiment [4], in [5], in experiment [6] and in experiment [7] was inactive. Moreover, the result in experiment [8], in [9], in [10], in experiment [11], in experiment [12] and in experiment [13] was inactive. Also, the outcome in experiment [14], in experiment [16] and in experiment [17] was inactive. Also, the figures for the potentiation in experiment [3] and in experiment [15] were 31% (active) and 17.9% (active), respectively.

Turning to `Cc1ccc(Nc2nc3ccccc3[nH]2)nc1`, the outcome in experiment [1], in experiment [2], in experiment [3], in experiment [4], in [5] and in experiment [6] was inactive. Besides, the outcome in experiment [7], in [8], in [9], in experiment [10], in [11] and in [12] was inactive. The outcome in experiment [13], in experiment [14], in experiment [15], in [16] and in experiment [17] was inactive.

Consider `OCCNc1nc(Nc2ccccc2)nc2ccccc12`, for which the result in experiment [1], in experiment [2], in [3], in experiment [4], in experiment [5] and in experiment [6] was inactive. For the same compound, the result in experiment [7], in experiment [8], in experiment [9], in [10], in [11] and in [12] was inactive. The outcome in experiment [13], in experiment [14], in experiment [15], in experiment [16] and in experiment [17] was inactive.

As to `Cc1cccc(C)c1OCC(=O)N1CC2(C)CC1CC(C)(C)C2` (stereo not given), the outcome in experiment [1], in [2], in experiment [3], in [4], in experiment [5] and in [6] was inactive. The result in experiment [7], in experiment [8], in experiment [9], in [10], in [11] and in experiment [12] was inactive. Further, the outcome in [13], in experiment [14], in experiment [15], in experiment [16] and in [17] was inactive.

The values above are taken from PubChem BioAssay.
